The text below walks through data of PubChem BioAssay AID1259336 (Sattelle Laboratory, UCL Respiratory, Division of Medicine, …, 2017).

The source made the active and inactive calls. Rule as the data show it: active = log2 fold change growth below about -1.8; inactive = the rest.

The assay is described as follows: anthelmintic activity against nematode growth – whole organism, log2 fold change (AID 1259336).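 Also: growth scored by imaging after five days at 20 °C.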 As to conditions: C. elegans growth, anthelmintic screen; active compounds read low.
Turning to `CC(C)(C)c1cnc(NC(=O)c2ccccc2O)s1`, the log2 fold change growth is 0.155 (inactive).
Take `Cc1cc(C(=O)Nc2ccc(-c3ccccc3)cc2)no1`: the log2 fold change growth was -3.09 (active).
In the case of `COc1cc(C2=NCCN2)ccc1-n1cc(-c2cccc(C3=NCCN3)c2)nn1`, the log2 fold change growth was -0.901 (inactive).
Consider `COc1ccc(Cl)cc1NC(=O)CN(C)C(=O)c1cnn(-c2ccccc2)n1`, for which the log2 fold change growth was -0.154 (inactive).
In the case of `CC(C)n1ncc2c(C(=O)NC[C@@H](c3cccs3)N3CCOCC3)cc(-c3ccccc3)nc21`, the log2 fold change growth was -2.7 (active).
As for `Cn1ccnc1CNCCS(=O)(=O)c1cccc(Nc2ccc(-c3cccc(F)c3)cn2)c1`, the log2 fold change growth was 0.155 (inactive).
In the case of `NC(=O)c1cc(Br)ccc1OCCOc1ccccc1`, the log2 fold change growth was 0.186 (inactive).
Regarding `C[C@H](C(N)=O)N1CCCC[C@@H]1c1ccc(OCc2cccc(F)c2)cc1`, the log2 fold change growth is -0.0568 (inactive).
`OC[C@H]1O[C@@H](n2c3ccc(Cl)cc3c3c(-c4cc5ccccc5o4)ncnc32)C(O)[C@H]1O` (stereo partly drawn): the log2 fold change growth was -0.877 (inactive).
`CCc1c(C)nc(-n2nc(C)cc2NC(=O)c2ccccc2SC)[nH]c1=O`: the log2 fold change growth was -0.0348 (inactive).
Turning to `O=C(NCCc1ccn(-c2ccccc2)n1)C1CCCCC1`, the log2 fold change growth was 0.0936 (inactive).
As to `COc1ccc(C2(C(=O)Nc3ccc(Br)cc3)CCCC2)cc1`, the log2 fold change growth was -0.749 (inactive).
For `O=C(Nc1cccnc1)c1c(O)c2cccc3c2n(c1=O)CC3`, the log2 fold change growth was -4.81 (active).
For `Cc1nn(C(=O)Nc2cccc(C(F)(F)F)c2)c(C)c1Sc1ncccn1` the value was -0.494 (inactive); for `O=C(Nc1c(O)cccc1-c1nc2c(C(=O)O)cccc2o1)c1cc(-c2ccccc2)on1`, -0.772 (inactive).
The value for `c1ccc(Oc2ccc(-c3cc(C4CCOCC4)[nH]n3)cc2)cc1` was -0.254 (inactive).
In the case of `CCc1ccc([C@@H](NCc2nc(N)nc(N(C)C)n2)C(C)C)cc1`, the log2 fold change growth is 0.433 (inactive).
For the compound `Nc1ncnc2c1c(-c1cnc3ccccc3c1)nn2CC1CCNCC1`, the log2 fold change growth was 0.195 (inactive).
On to `CNC(=O)c1cc(S(=O)(=O)N2CCN(c3ccccn3)CC2)cs1`, for which the log2 fold change growth is -0.156 (inactive).
In the case of `N#Cc1ccc(-c2cnc(N)c(-c3ccc(C(N)=O)cc3)n2)cc1`, the log2 fold change growth is -0.619 (inactive).
Turning to `CNC(=O)CNc1nc(-c2ccccn2)nc2scc(-c3ccccc3)c12`, the log2 fold change growth was 0.152 (inactive).
In the case of `CCCS(=O)(=O)N1CCC(CO)(Cc2ccccc2C(F)(F)F)CC1`, the log2 fold change growth was 0.357 (inactive).
The value for `Cc1cc(C)cc(COc2ccc3c(C)c(CCC(=O)O)c(=O)oc3c2C)c1` was -0.0961 (inactive); that for `CC(C)[C@@H](C(=O)Nc1ccc(S(=O)(=O)N(C)C)cc1)c1ccc(Cl)cc1` was -5.06 (active); that for `CCCCc1ccc(C(=O)Nc2nccc3ccccc23)nc1` was 0.243 (inactive).
For `Cc1[nH]c2ccccc2c1[C@H](c1cccs1)N1CCN(C)CC1` the value was -0.0891 (inactive).
`COc1ccc(OC)c(NCc2ccc3nc(N)nc(N)c3c2Cl)c1`: the log2 fold change growth was 0.162 (inactive).
For `CC[C@H](Sc1nc2ccccc2o1)C(=O)Nc1nccs1` the value was -0.397 (inactive); for `NCCC[C@@](N)(C(=O)O)C(F)F`, 0.109 (inactive); for `NS(=O)(=O)c1cncc(-c2ccc3nccc(-c4cn[nH]c4)c3n2)c1`, -0.501 (inactive).
For `COc1ccc(-c2cnc3ccc(N4CCCC4)nn23)cc1OC`, the log2 fold change growth was -0.625 (inactive).
As to `CO[C@@H](C(=O)N1Cc2[nH]nc(NC(=O)c3ccc(N4CCN(C)CC4)cc3)c2C1)c1ccccc1`, the log2 fold change growth was 0.339 (inactive).
For the compound `O=C(NC1CC1)c1ccc(CSCc2ccccc2Cl)o1`, the log2 fold change growth is 0.276 (inactive).
On to `CCOc1ccc(OCC(=O)Nc2cc(C)cc(C)c2)cc1`, for which the log2 fold change growth is -0.0899 (inactive).
As to `CC(C)(C)c1cc(C(=O)N2CCN(c3nccnc3C#N)CC2)n(Cc2ccccc2)n1`, the log2 fold change growth was -0.0659 (inactive).
For `N#Cc1nc(-c2ccccc2)oc1S(=O)(=O)c1ccc(Cl)cc1`, the log2 fold change growth is 0.277 (inactive).
Consider `CCn1ncc2c(NC3CCOCC3)c(CNC(=O)c3ccnn3C)c(C)nc21`, for which the log2 fold change growth is -0.407 (inactive).
Regarding `COC(=O)c1ccc(F)cc1NS(=O)(=O)c1cccc(-c2cnn(Cc3ccccc3)c2)c1`, the log2 fold change growth is -0.413 (inactive).
